Test results as given in PubChem BioAssay AID1053126 (Broad Institute, 2014).
Results with a measured potency or affinity are listed apart. The source made the active and inactive calls.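 The calls were made as follows: active = cell killing with a fitted half-effect concentration at or below twice the top valid dose; inconclusive = flat curve with 30 to 70 percent drop, or poor fit; inactive = the rest.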

Assay: viability loss in HEK293T kidney cells – cell-based, ATP luminescence, cherry-pick, set 6, cytotoxicity control, dose response (AID 1053126)
Conditions: CellTiter-Glo ATP luminescence, 72 h; series mostly up to 26 µM

Row | SMILES | outcome
1 | CNNC(=S)NC1CC2CC1C1C=CCC21 (configuration not stated) | inactive
2 | CCCN1CCN(C(=O)c2ccc(CS(=O)c3ccc(Br)cc3)o2)CC1 (configuration not stated) | inactive
3 | CC(C)CCN1C(=O)c2cccc3c(N)ccc(c23)C1=O | inactive
4 | C=Cc1ccc(Cn2c(C)c(C(=O)NCc3cccc(C)c3)sc2=O)cc1 | inactive
5 | COCCN1C=C(C(=O)OC)C(c2ccc(Cl)cc2)C(C(=O)OC)=C1 | inactive
6 | CCn1c(=N)c(S(=O)(=O)c2ccccc2)cc2c(=O)n3ccccc3nc21 | inactive
7 | CSCCC1(C(=O)O)NC(c2ccccc2O)C2C(=O)N(C(C)C)C(=O)C21 (configuration not stated) | inactive
8 | O=C(NS(=O)(=O)c1ccc(Cl)s1)c1ccccc1 | inactive
9 | O=C(NCc1nnnn1-c1ccc(Cl)cc1)C1CC(=O)N(c2ccc(F)cc2)C1 (configuration not stated) | inactive
10 | Cc1ccc(S(=O)(=O)CCC(=O)OCC(=O)Nc2cccc(S(=O)(=O)N3CCCCC3)c2)cc1 | inactive
11 | Cc1cccn2c(=O)c(/C=C(\C#N)C(=O)NC3CCS(=O)(=O)C3)c(N3CCC(C(N)=O)CC3)nc12 (configuration not stated) | inactive
12 | CCN(CC)c1ccc2cc(C(N)=O)c(=O)oc2c1 | inactive
13 | CN1CCN(c2nc3ccccn3c(=O)c2/C=C(\C#N)S(=O)(=O)c2ccccc2)CC1 | inactive
14 | Cc1cccn2c(=O)c3cc(C(N)=S)c(=N)n(CCCN4CCOCC4)c3nc12 | inactive
15 | CCN(CC)c1ccc2cc(C#N)c(=O)oc2c1 | inactive
16 | Fc1ccc(-c2nc3ccccn3c2NCc2ccc3c(c2)OCO3)cc1 | inactive
17 | CCOc1ccc(C2C(C#N)=C(N)Oc3cc(O)ccc32)cc1OCC (configuration not stated) | inactive
